Inconclusive results are not listed. Entries that show only a call come without a potency. Activity calls are given as the source filed them. The call rests on the fitted dose curve; in most records, active means well fitted inhibition curve with a large enough effect; inconclusive means small, poorly fitted or top-dose-only effect; inactive means no such curve, though single readings can be large or run the other way.
The compounds below were run on Zika virus NS2B-NS3 protease (linked construct) (assay: Primary screen NINDS Rhodamine qHTS for Zika virus inhibitors (AID 1347160; further: nearly all actives have a fitted effect of over 55% in size)). Conditions: purified NS2B-NS3 protease, Rhodamine110 substrate fluorescence; series mostly up to 57.1 µM.
Text: Avindra Nath, Ph.D., National Institute of Neurological Disorders and Stroke (NINDS), Bethesda, MD
Radhakrishnan Padmanabhan, Ph.D., Georgetown University (GU), Washington D.C.
Zika Virus causes congenital defects, including microcephaly and is associated with Guillain-Barre syndrome, eningoencephalitis and myelitis in infected adult. […] Using a target-based approach, we hope to establish a screening paradigm to uncover novel, cell-active NS2B-NS3 protease (Zika Virus) specific inhibitors from NCATS' collection of small molecules using qHTS.
Four assay panel was created to identify potential Zika Virus inhibitors. Namely, (1) GU unlinked NS2B-NS3 AMC tagged protease qHTS, (2) GU unlinked NS2B-NS3 Rhodamine tagged protease qHTS, (3) NINDS linked NS2B-NS3 AMC tagged protease qHTS, (4) NINDS linked NS2B-NS3 Rhodamine tagged protease qHTS. Active compounds were re-acquired and re-screened to confirm inhibition. Inhibitors were further screened against various confirmatory and counterscreens in dose response format.
Early Translation Branch (ETB)
National Center for Advancing Translational Sciences (NCATS), Rockville, MD
National Institute of Health (NIH), Bethesda, Maryland
For the linked assay, Nath lab (NINDS) provided the purified linked NS2B-NS3 protease which is consists of hydrophilic domain of NS2B linked to the NS3 protease domain by a flexible (-[…]-) linker. Control compound aprotinin is obtained from Thermo Scientific (#78432; Waltham, Massachusetts). Rhodamine110 substrate ([N-Cbz]-Nle-Lys-Arg-Arg-Rhod110-Arg-Arg-Lys-Nle-[N-Cbz]) was purchased from either Genscript or Bachem.
1536-well Protease (Rhodamine110 Substrate) Assay:
Briefly, 3 microL of enzyme (25 nM final concentration), in assay buffer (10 mM Tris-HCl pH 8.0 with 0.01% Tween 20) were dispensed into a 1,536-well solid-bottom black plate (Greiner Bio One, Monroe, NC). Twenty-three nL of compounds (final concentration range 7.28 nM to 114 microM) or control Aprotinin (final concentration range 3.47 nM to 114 microM) were transferred via Wako Pin-tool (Wako Automation, Richmond, VA). Samples were incubated (room temperature, protected from light) for 15 minutes followed by a 1 microL Rhodamine110 substrate addition (1.5 microM final concentration). Plates were then immediately read on a ViewLux High-throughput CCD imager (PerkinElmer, Waltham, MA) equipped with FITC fluorescence optics (480(20) nm excitation, 540(25) nm emission), then incubated (room temperature, protected from light) for 15 minutes (~15% conversion). The change in fluorescence intensity over the 15-minute reaction period was normalized against no-inhibitor and no-enzyme controls and the resulting percent inhibition data were fitted to a 4-parameter Hill equation. Aprotinin was used as intraplate control.
For `C=C(C)C(=O)O[C@H]1[C@H]2C(=C)C(=O)O[C@@H]2C[C@@H](C)/C=C\C(=O)[C@](C)(O)[C@@H]1OC(C)=O`, the Potency was “inactive”. For `C=CC(=O)Nc1cc(Nc2nccc(-c3cn(C)c4ccccc34)n2)c(OC)cc1N(C)CCN(C)C`, the Potency was “inactive”. With `C[N+]1(C)[C@@H]2CC[C@H]1CC(OC(=O)C(O)c1ccccc1)C2` (stereo not given in full) the Potency was “inactive”. With `C=C1C[C@@]23C=CC(=O)[C@@](C)(CCC(=O)Nc4c(O)ccc(C(=O)O)c4O)C2C[C@@H]1C(O)C3` (stereo not given in full) the Potency was 44 µM (active). `C[C@@H]1C(=O)[C@]23CC[C@H]1C[C@]21O[C@H]2C(C)(C)C=CC(=O)[C@]23COC1=O` was tested, and the Potency was “inactive”. In the case of `CC1CCC2(NC1)OC1CC3C4CC=C5CC(O[C@@H]6O[C@H](CO)[C@@H](O[C@@H]7O[C@@H](C)[C@H](O)[C@@H](O)[C@H]7O)[C@H](O)[C@H]6O[C@@H]6O[C@@H](C)[C@H](O)[C@@H](O)[C@H]6O)CCC5(C)C4CCC3(C)C1C2C` (stereo not given in full), the Potency is reported as “inactive”. For `O=Cc1ccc2n1C[C@@]1(C[C@H](O)[C@H](O)CO1)OC2`, the Potency was “inactive”. For `CO[C@@H]1[C@H](O)[C@@H](C)O[C@@H](OC[C@@H]2C(C)OC(=O)/C=C/[C@H](C)C(O[C@@H]3O[C@H](C)CC4(OC(=O)O[C@@H]4C)C3O)[C@@H](C)CC(C)C(=O)CC[C@H]3OC23)[C@@H]1OC` (stereo not given in full), the Potency was 49.3 µM (active). With `CC1CCCC(SCC(O)C(=O)O)CC(=O)c2c(O)cc(O)cc2CC(=O)O1` (stereo not given) the Potency was “inactive”. For `C[C@@]12C[C@@H](C[C@H]3C(=O)O[C@@H](c4ccoc4)[C@H](OC(=O)c4ccccc4)[C@@H]31)OC2=O`, the Potency was “inactive”. In the case of `C=C1[C@@H](C)[C@H]2[C@H](Cc3c[nH]c4ccccc34)NC(=O)[C@]23C(=O)/C=C/C(=O)[C@H](O)/C(C)=C\[C@@H](C)C/C=C/[C@H]3[C@@H]1O`, the Potency is reported as “inactive”. For `CC/C(=C(\c1ccc(O)cc1)c1ccc(OCCNC)cc1)c1ccccc1`, the Potency was “inactive”. In the case of `Cc1cc2nc(NCCCO)n(CC(=O)c3cc(C(C)(C)C)c(O)c(C(C)(C)C)c3)c2cc1C`, the Potency is reported as “inactive”. For `C=C1/C(=C/C=C2\CCC[C@]3(C)[C@@H]([C@H](C)/C=C/C(=O)C4CC4)CC[C@@H]23)C[C@@H](O)C[C@@H]1O`, the Potency was “inactive”. `OC(CNCCc1c[nH]c2ccccc12)Cn1c2ccccc2c2ccccc21` (stereo not given) was tested, and the Potency was “inactive”. For `C[C@@H]1O[C@@H](O[C@@H]2[C@@H](O)[C@H](O[C@@H]3[C@@H](O)[C@@H](O)C(O[C@H]4[C@H](OC(=O)[C@]56CCC(C)(C)C[C@H]5C5=CCC7[C@@]8(C)C[C@H](O)[C@H](O[C@@H]9C[C@H](CO)[C@@H](O)[C@H](O)[C@H]9O)[C@@](C)(CO)C8[C@H](O)C[C@@]7(C)[C@]5(C)CC6)OC[C@H](O)[C@@H]4O)O[C@H]3C)OC[C@H]2O)[C@H](O)[C@H](O)[C@H]1O` (stereo not given in full), the Potency was 24.3 µM (active). With `COc1ccc([C@@H]2c3cc(OC)c(OC)cc3C(=O)[C@H](C)C2C)cc1OC` (stereo not given in full) the Potency was “inactive”. With `CC(C)(C)c1ccc(CNC(=S)NCc2ccc(NS(C)(=O)=O)c(F)c2)cc1` the Potency was “inactive”. In the case of `C=C[C@@]1(C)CC[C@@H]([C@H](C)C(=O)/C=C/C(C)C)O1`, the Potency is reported as “inactive”. With `C=C1CC[C@@H]2[C@](C)(CO)[C@H](O)CC[C@@]2(C)[C@@H]1C/C=C1/C(=O)OC[C@@H]1O` the Potency was “inactive”. In the case of `COc1cc2ncnc(Oc3cccc(NC(=O)Nc4cc(C(C)(C)C(F)(F)F)on4)c3)c2cc1OC`, the Potency is reported as “inactive”. `C/C(=C\[C@H](C)C(=O)CCCC1CC(=O)NC(=O)C1)C(O)[C@@H](C)[C@H](O)C/C=C/CC/C=C/C(=O)O` (stereo not given in full) was tested, and the Potency was 55.3 µM (active). With `CS/C=C/C(N)=O` the Potency was “inactive”. With `COc1cc2ncnc(Nc3ccc(Oc4ccccc4)cc3)c2cc1OC` the Potency was “inactive”. In the case of `CN1C(=O)[C@]23SS[C@@]1(C)C(=O)N2[C@H]1Nc2ccccc2[C@]1(c1c[nH]c2ccccc12)[C@@H]3O`, the Potency is reported as 49.3 µM (active). With `C=CC(=O)Nc1cccc(Nc2nc(Nc3ccc(Oc4ccnc(C(=O)NC)c4)cc3)ncc2F)c1` the Potency was “inactive”. `CC12C[C@]3(O)O[C@@H](O1)[C@]1(COC(=O)c4ccccc4)[C@@H]3CC21OC1OC(CO)C(O)C(O)C1O` (stereo not given in full) was tested, and the Potency was “inactive”. `C=CC(C)(C)C(=O)[C@@H](C)[C@@H]1CC[C@](C)(C=C)O1` was tested, and the Potency was “inactive”. For `Cc1ccc(C2(COC(=O)C(C)C)CO2)c(OC(=O)C(C)C)c1` (stereo not given), the Potency was “inactive”. In the case of `CO[C@@H]1[C@H](O)[C@@H](C)O[C@@H](OC[C@H]2/C=C/C=C/C(=O)C(C)C[C@H](C)C(O[C@@H]3O[C@H](C)CC4(OC(=O)O[C@@H]4C)C3O)[C@@H](C)/C=C/C(=O)OC2C)[C@@H]1OC` (stereo not given in full), the Potency is reported as 49.3 µM (active). For `C[C@]12CC[C@]3(C1)[C@H](CC2=O)CC(OC(=O)c1ccccc1)[C@H]1[C@@](CO)(C(=O)O)CCC[C@@]13C` (stereo not given in full), the Potency was 49.3 µM (active). `CCCCCCC[C@@H](C/C=C/CCC(=O)NCCc1c[nH]c2ccccc12)OC` was tested, and the Potency was 49.3 µM (active). For `CC1(C)CCC[C@]2(C)[C@@H]1CC[C@@]13C[C@@H](CC[C@H]12)C(C)(O)C3` (stereo not given in full), the Potency was 44 µM (active). For `COc1ccc2cc(NC(=O)C3=NO[C@H]4[C@H](O)C=C[C@@H](Cl)[C@@]4(O)C3)c(=O)oc2c1OC`, the Potency was 49.3 µM (active). With `CC1C(=O)C23CCC1C[C@]21O[C@@H]2C(C)(C)C=CC(=O)[C@@]23COC1=O` (stereo not given in full) the Potency was 31.1 µM (active). With `O=C1c2c(O)cc(O)cc2O[C@@H](c2ccc(O)cc2)[C@@H]1c1c(O)cc(O)c2c(=O)cc(-c3ccc(O)c(O)c3)oc12` the Potency was 3.92 µM (active). With `C=C1[C@H]2CC[C@@]3(C=CC(=O)[C@@](C)(CCC(=O)Nc4c(O)ccc(C(=O)O)c4O)C3C2)[C@H]1O` (stereo not given in full) the Potency was 44 µM (active). `N#Cc1cccc(C#N)c1-c1nc2c3ccccc3c3cc(Cl)ccc3c2[nH]1` was tested, and the Potency was “inactive”. `COCCNCc1ccc(-c2cc3nccc(Oc4ccc(NC(=S)NC(=O)Cc5ccc(F)cc5)cc4F)c3s2)nc1` was tested, and the Potency was “inactive”. `CCNC(=O)[C@@H]1CCCN1C(=O)[C@H](CCCN=C(N)N)NC(=O)[C@H](CC(C)C)NC(=O)[C@@H](CC(C)C)NC(=O)[C@H](Cc1ccc(O)cc1)NC(=O)[C@H](CO)NC(=O)[C@H](Cc1c[nH]c2ccccc12)NC(=O)[C@H](Cc1cnc[nH]1)NC(=O)[C@@H]1CCC(=O)N1` was tested, and the Potency was “inactive”.

— PubChem BioAssay (NCATS)
Potency means the concentration at half of the fitted maximal effect.
